PubChem BioAssay AID1508622 (National Center for Advancing Translational Sciences (NCATS), 2021)
Calls of active or inactive are those of the source. The call rests on the fitted dose curve; in most records, active means well fitted activation curve with a large enough effect; inconclusive means small, poorly fitted or top-dose-only effect; inactive means no such curve, though single readings can be large or run the other way.

Assay: Confirmatory qHTS for Identification of Small Molecule Activators of Huntingtin-Antisense Promoter Activity
Conditions: HEK293 HTT-AS promoter firefly luciferase reporter, 24 h; series mostly up to 57.5 µM
Summary of the method: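 HEK293 luciferase reporter cells, 2,500/well, cultured 24 h, then exposed to compounds at up to 57.5 uM final for 24 h at 37C. Firefly luciferase luminescence read; normalized to vehicle (0%) and zero RLU (-100%).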
Potency means the concentration at half of the fitted maximal effect.

Potency, inactive:
COc1cccc(OCc2nc3ccccc3n2CCOc2ccccc2)c1, Cc1ccc(NCc2cccn2-c2nnc(N3CCC(C(=O)NCc4ccc(OC(C)C)cc4)CC3)s2)cc1, CC(C)c1ccc(NC(=O)CSC2=Nc3ccccc3C3=NC(CCC(=O)NCc4ccc(F)cc4)C(=O)N23)cc1 (centres undefined), N#Cc1ccccc1S(=O)(=O)N1CCC(Oc2ccc(-n3cnnn3)cc2)CC1, COc1ccccc1CNS(=O)(=O)c1ccc2c(c1)CC(C)N2C(=O)C1CCC1 (centres undefined), COc1ccc(CCNC(=O)Cn2nc(C)c3c(C)n(-c4ccc(C)cc4)nc3c2=O)c(OC)c1, CCOC(=O)C1CCN(S(=O)(=O)c2ccc(N3CCCCS3(=O)=O)cc2)CC1, Cn1c(CN2CCCCC2)nc2cc(NC(=O)c3ccc(Cl)cc3)ccc21, Cc1ccc(Cn2c(=O)c3ccccc3n3c(-c4cccc(O)c4)nnc23)cc1, CCOC(=O)C1CCC(CN(Cc2c(Cl)cccc2Cl)S(=O)(=O)c2ccc(Cl)cc2)CC1 (centres undefined), Cc1cccc2sc(N3CCN(C(=O)CS(=O)(=O)c4ccc(F)cc4)CC3)nc12, CC(=O)N1CCCc2cc(S(=O)(=O)N3CCN(c4ccc(F)cc4)CC3)ccc21, COc1cc(CN(C(=O)COc2ccc(Br)cc2)c2ccccn2)cc(OC)c1OC, O=C(Cn1c(=O)oc2cc(S(=O)(=O)N3CCCCC3)ccc21)NCc1ccc(F)cc1, CCCOc1ccccc1C(=O)N1CCC(c2nc3ccccc3s2)CC1, O=C(Nc1cccc(Cl)c1)C1CCCN(c2nn3cc(-c4ccc(F)cc4)nc3s2)C1 (centres undefined), CCOc1ccc(NS(=O)(=O)c2ccc(-c3cc(C)no3)s2)cc1, CSc1ccc(CCNC(=O)C2CCCN(S(=O)(=O)N(C)c3ccc(F)cc3)C2)cc1 (centres undefined), O=C(Nc1cccc(F)c1)c1cnc2sc(N3CCCC3)nn2c1=O, Cc1cc(-c2ccc(S(=O)(=O)Nc3cccc(C)c3C)s2)on1, Cc1cccc(N2CCN(C(=O)c3cccc(-n4c(C)nc5cccnc54)c3)CC2)c1C, CCC1=Nc2cc(C(=O)NC3CCCC3)ccc2Sc2ccc(Cl)cc21, Cc1ccc(-c2cn3nc(N4CCCC(C(=O)Nc5ccc(F)cc5)C4)sc3n2)cc1 (centres undefined), Cc1cccc(-c2nc(SCC(=O)Nc3ccc4c(c3)OCO4)c(-c3ccccc3)[nH]2)c1, C[n+]1cc2c3c(ccc2c2ccc4cc5c(cc4c21)OCO5)OCO3, CCOCCCNC(=O)Nc1cc(C(=O)NCc2ccc(C(C)C)cc2)ccc1N1CCCC1, FC(F)(F)c1cccc(Nc2nc3nonc3nc2Nc2ccc(Cl)cc2)c1, CC(C)c1ccc(NC(=O)C2CCN(c3nc(-c4ccc(C(C)C)cc4)no3)CC2)cc1, Cc1ccc(C)c(N2CCN(CCCNC(=O)c3cnn(-c4ccccc4Cl)c3C3CCN(C(=O)OC(C)(C)C)CC3)CC2)c1, Cn1cnc(S(=O)(=O)N2CCC(C(=O)Nc3ccc(OC(F)(F)F)cc3)CC2)c1, CCOc1cccc(NC(=O)c2ccc(F)c(S(=O)(=O)N(CC)c3cccc(C)c3)c2)c1, Cc1ccc(Nc2cc(C)nc(-n3nc(C)cc3C)n2)cc1, Cc1nc2sccn2c(=O)c1S(=O)(=O)Nc1ccc(N2CCOCC2)c(Cl)c1, CCCNc1nc(NCc2ccccc2OC)c2cnn(C)c2n1, COc1ccc(C)cc1NC(=O)CN1CCCN(S(=O)(=O)c2ccc(Br)cc2)CC1

Potency, active:
Cc1ccc(-n2ncc3c(N(C)Cc4ccccc4)ncnc32)cc1 213 nM, Cc1ccc(S(=O)(=O)Nc2cccc(-c3ccc(N4CCCCC4)nn3)c2)s1 1510 nM, COc1ccc(C(=O)Nc2cccc(-c3cn4ccsc4n3)c2)c(OC)c1 13500 nM, Cc1cc(C)cc(NC(=O)Nc2cccs2)c1 3380 nM
